Assay outcomes from PubChem.
MITF inh – inhibitors of human MITF; O75030; AlphaScreen MITF homodimerization, bead proximity signal; inhibition, % at 2.6 µM; actives 0.91% (n = 650,000); AID 1259374; in the data active means inhibition above about 50%
Target sequence (O75030 whole entry, looked up): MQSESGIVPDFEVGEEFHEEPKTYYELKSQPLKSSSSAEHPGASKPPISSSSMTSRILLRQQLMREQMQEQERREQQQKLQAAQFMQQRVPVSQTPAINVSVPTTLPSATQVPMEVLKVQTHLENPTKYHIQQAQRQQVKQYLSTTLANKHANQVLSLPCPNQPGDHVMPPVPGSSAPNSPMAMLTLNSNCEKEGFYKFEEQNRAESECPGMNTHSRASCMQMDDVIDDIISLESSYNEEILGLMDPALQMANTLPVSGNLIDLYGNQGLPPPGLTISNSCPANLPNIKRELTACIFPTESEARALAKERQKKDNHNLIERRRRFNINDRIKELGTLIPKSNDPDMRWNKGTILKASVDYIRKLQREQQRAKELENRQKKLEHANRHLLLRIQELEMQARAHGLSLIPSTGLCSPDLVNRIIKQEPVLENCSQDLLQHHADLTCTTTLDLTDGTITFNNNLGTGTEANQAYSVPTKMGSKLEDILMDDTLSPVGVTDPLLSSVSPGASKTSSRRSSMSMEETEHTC
FBW7 act – human FBW7 E3 ligase activation, primary screen. normalized activity (activation), % at 26.1 µM. AlphaScreen FBW7–phospho-cyclin E peptide binding, activator screen. AID 1259310. actives 0.13% (n = 650,000). Q969H0; in the data active means normalized activity above about 1.9%;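 further: purified mutant Fbw7 with reduced substrate affinity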
GPR151 ag – human GPR151 activation; PathHunter beta-arrestin GPR151 cells, luminescence; actives 1% (n = 650,000); activation, % at 11.2 µM; AID 1508602; Q8TDV0; in the data active means activation above about 4.9%
TEAD-YAP block – TEAD-YAP interaction inhibition; HEK-TIYL cells, TEAD-Gal4/YAP UAS-luciferase luminescence; inhibition, % at 9.12 µM; actives 1.4% (n = 640,000); AID 1259422; in the data active means inhibition above about 32%
Numbers stand for hits; – = inactive. Hits are enriched below; roughly 3.5% of the tested compounds scored in any of these assays.

SMILES | MITF inh | FBW7 act | GPR151 ag | TEAD-YAP block
NNC(=O)C(Cc1ccccc1)NC(=O)OCc1ccccc1 (centres undefined) | – | – | – | –
C=CCn1c(SC)nc(O)c(CC)c1=O | – | 1.9 | – | –
CCOC(=O)c1ccc2c(c1)[C@@H]1C=CC[C@@H]1[C@H](c1ccc(C(=O)O)cc1)N2 | 52 | – | – | –
CC(C)c1ccc2oc(-c3ccc(Cl)c(NC(=O)COc4ccc(Cl)cc4)c3)nc2c1 | – | – | – | –
Cc1cccc(NC(=O)c2sc3nc(C)[nH]c(=O)c3c2C)c1 | – | – | – | –
CCOCCn1c(=NC(=O)c2c(F)cccc2F)sc2cc(S(N)(=O)=O)ccc21 | – | – | – | –
Cn1c(CN2CCCC(CNS(=O)(=O)Cc3ccccc3)C2)nc2ccccc21 (centres undefined) | – | – | – | –
Cc1ccccc1-c1nc2cc(NC(=O)c3cc([N+](=O)[O-])ccc3Cl)ccc2o1 | – | – | – | 33.3
CCOC(=O)C1=C(C)N=c2s/c(=C\c3ccccc3OCc3ccccc3Cl)c(=O)n2C1c1ccc(OC)cc1 (centres undefined) | – | – | – | –
N[C@H](Cc1cccc(Cl)c1)c1nc2ccc(-c3cn[nH]c3)cc2c(=O)[nH]1 | – | – | – | 69
CC(=O)Oc1ccc(C(=O)O/N=C(\N)c2ccncc2)cc1 | – | – | – | 32
COc1cc(Nc2nc(Nc3ncccn3)nc3c2ncn3-c2ccsc2)cc(OC)c1OC | – | – | – | –
CCOC(=O)C1(CC2CCCCO2)CCN(C(=O)/C=C/C(C)C)CC1 (centres undefined) | – | – | – | –
C=CCNC(=O)C1CCC(=O)N1C(C)C (centres undefined) | – | 2.1 | – | –
Oc1ccc(CCNc2nc(Nc3ccccc3)nc3c2ncn3-c2ccccc2)cc1 | – | – | – | –
Cc1cc(Nc2ccc(N3CCOCC3)cc2)nc(Nc2ccccc2)n1 | – | – | – | 66.1
Cc1ccoc1C(=O)NCC1Cc2cc(-c3ccc(S(C)(=O)=O)cc3)ccc2O1 (centres undefined) | – | – | – | 38.8
COc1ccc(N2C(N)=C(C#N)C(c3ccc(O)c(OC)c3)C3=C2CCCC3=O)cc1 (centres undefined) | – | – | – | 58
Cc1ccc(-c2cccc3cnc(NC4CCN(C(=O)N5CCCC5)C4)nc23)cn1 (centres undefined) | – | – | – | –
OCCN1CCN(c2cc(-c3ccccc3F)nc(-c3cccnc3)n2)CC1 | – | – | – | –
O=C(C1CCN(Cc2cccs2)CC1)N1CCc2ccccc2C1 | – | – | – | –
Cc1oc(-c2cccs2)nc1CSCC(=O)N1CCCC1 | – | – | – | –
N#CC(C#N)=NNc1ccc(O)c(C(=O)O)c1 | 79 | – | – | –
COc1ccc2ccccc2c1/C=C1/SC(=Nc2ccccc2)NC1=O | – | – | – | 43.6
C=CCN1C(=O)/C(=C\c2ccc(-c3cccc(C(=O)O)c3)o2)C(=O)NC1=S | 64 | – | – | –
SMILES | MITF inh | FBW7 act | GPR151 ag | TEAD-YAP block
CCOCCCN1C(=O)C2C(C(=O)Nc3cccc(Cl)c3)C3C=CC2(O3)C1C(=O)NC1CCCCC1 (centres undefined) | – | – | – | –
COc1ccc(COC(=O)C2=C(C)NC3=C(C(=O)CCC3)C2c2ccccc2C)cc1 (centres undefined) | – | – | – | –
Cc1ccc(C(=O)Nc2cc(C)c(O)cc2C)cc1 | – | – | – | 65
COc1cccc(/C=N/Nc2ncnc(N)c2[N+](=O)[O-])c1OC | – | – | – | 46
CS/C(NCCN1CCOCC1)=C(/C#N)C(=O)c1ccc(Cl)cc1 | – | – | – | –
Oc1oc(-c2cccc3ccccc23)nc1C=Nc1ccc(F)c(Cl)c1 | – | – | – | –
O=C(COC(=O)c1ccccc1[N+](=O)[O-])c1ccccc1Cl | – | – | – | 34
CC(Oc1ccccc1)C(=O)NNC(=O)CC12CC3CC(CC(C3)C1)C2 (centres undefined) | – | – | – | –
Cc1ccccc1SCC(Nc1ccc(C(=O)O)cc1[N+](=O)[O-])C(=O)O (centres undefined) | – | – | – | –
CNC(=O)c1cc(N2CCOCC2)ccc1Nc1cc(Nc2ccc3c(c2)CC(=O)N3)ncc1C(F)(F)F | – | – | – | –
COc1cccc(/C=N/NC(=O)CSc2cc(C)nc3c(C)cccc23)c1O | – | – | – | 32
Cc1[nH]c2ccccc2c1C(=O)/C(C#N)=C/c1ccc(N(C)CCO)cc1 | – | – | – | 38.3
CC(CNC(=O)C1CCN(c2nnc(N3CCCC3=O)s2)CC1)c1ccccc1 (centres undefined) | – | – | – | –
COc1cc(C(=O)N/N=C/c2ccc(Br)s2)cc(OC)c1OC | – | – | – | 59
COCc1c(C(=O)N/N=C/c2cccc(OC)c2O)nnn1-c1nonc1N | 61.0 | – | – | 73.0
OC[C@@H]1CCCN1c1ccnc2c(-c3ccc4ccccc4c3)cnn12 | – | – | – | 59.8
CCOc1cc(/C=C2/SC(=S)N(CCCC(=O)O)C2=O)ccc1O | – | – | – | 73
O=C(Cc1cn(-c2ccc(Nc3ccc(N4CCOCC4)cc3)nn2)c2ccccc12)NCCc1ccc(O)cc1 | – | – | – | –
CN(Cc1nc(-c2cccnc2)no1)S(=O)(=O)c1ccc(Cl)cc1 | – | – | – | –
